# ± gives the standard deviation of the averaged measurements.
# Compound: CCOC(C)=O [ethyl acetate]
# Test: control-subtracted net OSN firing rate; higher = stronger neuronal activation
# Conditions: odorant dilution (vol/vol): 1/100
# Protocol: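 Single sensillum recordings from olfactory sensory neurons. The neurons sit in the maxillary palp or antennal sensilla of D. melanogaster (wild type, mutants, or at1 empty-neuron lines expressing Or42a homologs or the A181D S307P mutant) and of four Scaptomyza species. Each odorant was given as a 1 s pulse from 20 µl loaded on filter paper at 1:100 vol/vol, diluted in mineral oil (γ-hexalactone in DMSO). Spikes were counted in a 0.5 s window starting 0.2 s after onset, background was subtracted, the count was doubled, and the mean solvent-control response was subtracted.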
row,Target,control-subtracted net OSN firing rate
1,S. pallida pb3b-like,28.7 ± 25 spikes/s
2,Canton-S (D. melanogaster) pb3a,1.33 ± 8.4 spikes/s
3,Canton-S (D. melanogaster) pb2a,4.57 ± 6.5 spikes/s
4,S. flava pb3b-like,0.333 ± 9.7 spikes/s
5,S. flava pb2a-like,-1.67 ± 5.7 spikes/s
6,S. pallida pb3a-like,8.67 ± 14 spikes/s
7,Canton-S (D. melanogaster) pb2b,4 ± 6.4 spikes/s
8,Canton-S (D. melanogaster) pb3b,0.333 ± 9.4 spikes/s
9,S. hsui pb1a-like,98.3 ± 21 spikes/s
10,S. flava pb1b-like,-6.33 ± 12 spikes/s
11,S. hsui pb2b-like,53 ± 37 spikes/s
12,S. pallida pb2a-like,7.33 ± 11 spikes/s
13,Canton-S (D. melanogaster) pb1b,-7.33 ± 9.6 spikes/s
14,S. flava pb1a-like,61.7 ± 23 spikes/s
15,S. hsui pb2a-like,8 ± 5.1 spikes/s
16,S. pallida pb1b-like,-12.7 ± 9.3 spikes/s
17,S. flava pb3a-like,6.67 ± 11 spikes/s
18,S. hsui pb3b-like,-2.33 ± 2.3 spikes/s
19,S. hsui pb1b-like,-16.7 ± 9.4 spikes/s
20,S. hsui pb3a-like,-4.33 ± 11 spikes/s
21,Canton-S (D. melanogaster) pb1a,89.1 ± 27 spikes/s
22,S. flava pb2b-like,0.333 ± 7.3 spikes/s
23,S. pallida pb1a-like,80.3 ± 20 spikes/s
24,S. pallida pb2b-like,9.33 ± 10 spikes/s
